High-throughput results from PubChem.
AmpC detergent = qHTS Inhibitors of AmpC Beta-Lactamase (assay with detergent); 370,000 tested, 0.041% active; P00811; AmpC hydrolysis of nitrocefin, absorbance 480 nm, 0.01% Triton; Potency, µM (top dose mostly 114 µM), inactives show top-dose activity change, negative = inhibition, most hits filed as inhibitors;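 further: potency means the concentration at half of the fitted maximal effect; 0% = no-compound wells and -100% = no-enzyme wells; nearly all actives have a fitted effect of over 25% in size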
Target sequence (P00811 whole entry, looked up): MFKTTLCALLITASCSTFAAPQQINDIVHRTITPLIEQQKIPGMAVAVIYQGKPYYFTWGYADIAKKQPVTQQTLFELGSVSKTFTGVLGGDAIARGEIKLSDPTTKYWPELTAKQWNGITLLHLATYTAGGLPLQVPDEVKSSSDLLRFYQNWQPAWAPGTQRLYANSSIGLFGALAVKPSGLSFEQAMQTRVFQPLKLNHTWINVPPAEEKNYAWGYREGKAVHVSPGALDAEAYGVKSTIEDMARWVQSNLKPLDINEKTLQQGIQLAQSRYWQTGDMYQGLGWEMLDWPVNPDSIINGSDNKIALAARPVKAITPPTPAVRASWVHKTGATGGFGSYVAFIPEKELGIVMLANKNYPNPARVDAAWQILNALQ
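20 mM phosphate pH 7.0 + 0.01% (detergent screen) or 0.0001% Triton X-100; 5.3 nM AmpC reagent; cpd preinc 15 min RT; nitrocefin (800 uM stock) to start; A480 q20 s × 4 min; Activity was normalised to no-enzyme and no-compound control wells.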
FMDV inh = High Throughput Screening for Foot and Mouth Disease Virus Antivirals | Potency, µM (titrated, usually from 57.9 µM), for the others: top-dose activity change, negative = inhibition, usual class: inhibitors | 410,000 tested, 1.2% active | FMDV antiviral cell-based qHTS; calls by dose curve; tested in HEK293T cells; further: read-out not given here; potency means the concentration at half of the fitted maximal effect; nearly all actives have a fitted effect of over 45% in size
HCV inhibitor = qHTS Assay for Inhibitors of Hepatitis C Virus (HCV) | Huh7.5.1 HCVcc-Cre infection, luciferase reporter, 44 h | Potency, µM (titrated, usually from 41.8 µM), for the others: at the top dose activity change, negative = inhibition, actives largely listed as inhibitors | 340,000 tested, 3.4% active | AID 651820, 2012; further: potency means the concentration at half of the fitted maximal effect
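Cells seeded at 1,000/well and cultured 4 h, then compounds added followed by HCVcc-Cre virus (~0.5 moi). After 44 h further culture, luciferase substrate was added, plates held 15 min at room temperature, and luminescence read for 15 sec.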
HCMV antiviral = qHTS Assay for inhibitors of the human cytomegalovirus (HCMV); HFF cells, HCMV-luciferase reporter, 72 h; stronger effect = lower value; activity change, negative = inhibition, % at 57.5 µM; 410,000 tested, 4.5% active; AID 1259415, 2018; in the data active means activity change below about -60%; inconclusive means no clear call, values can overlap the other calls; inactive means above about -39%
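Two-dose cell screen: HFF monolayers treated with compounds and infected with luciferase-expressing HCMV at 1 PFU/cell, 72 h at 37C, then lysed for luciferase measurement.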
AmpC inh no detg = qHTS Inhibitors of AmpC Beta-Lactamase (assay without detergent); 330,000 tested, 0.52% active; Potency, µM (doses to about 57.1 µM), for the others: top-dose activity change, negative = inhibition, actives largely listed as inhibitors; P00811; AmpC nitrocefin hydrolysis, absorbance 480 nm, 0.0001% Triton; AID 485341, 2010;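 further: potency means the concentration at half of the fitted maximal effect; plate controls were no compound for no effect and no enzyme for full effect; nearly all actives have a fitted effect of over 20% in size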
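AmpC (5.3 nM in the dispensed reagent) in 20 mM phosphate pH 7.0 with 0.01% (detergent screen) or 0.0001% Triton X-100 was preincubated with compounds for 15 min at room temperature. Nitrocefin was then added from an 800 uM solution, and hydrolysis was followed at 480 nm.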
Numbers without * were called inactive; ? = inconclusive; . = not tested or not shown; ! = not confirmed by another sample. Sampled rows, rich in hits. Any-hit rate of the full collection: about 7.3%. Unless noted, the call rests on the fitted dose curve; in most records, active means well fitted curve in the direction sought with a large enough effect; inconclusive means small, poorly fitted or top-dose-only effect, or another doubt; inactive means no such curve, though single readings can be large; an effect the other way counts as inactive or inconclusive. Unless noted, on the % scale 0 is the no-effect control and ±100 the full control effect.

SMILES	AmpC detergent	FMDV inh	HCV inhibitor	HCMV antiviral	AmpC inh no detg
COc1ccc(C(CCNCc2ccc(OC(C)C)cc2)c2ccccc2OC)cc1 (stereo not drawn)	-4%	?	?	-70*	11%
O=C(Nc1ccc2c(c1)OCCO2)c1cccc(Cl)c1Cl	0%	0%	-21%	137	-33%
O=[N+]([O-])c1ccc(-[n+]2c(-c3ccccc3)cc(-c3ccccc3)cc2-c2ccccc2)cc1	-9%	-12%	-12%	?	-1%
CCOC(=O)Cc1csc(NC(=O)Nc2ccc(Cl)cc2)n1	-1%	?	11µM*	3	-46%
COc1ccc(CNCCC(c2ccccc2)c2ccc(OC(C)C)cc2)cc1OC (stereo not drawn)	0%	-25%	11µM*	-37	57%
COC(=O)C1CCN(Cc2ccc3c(c2)CN(C(=O)c2ccc(-n4cnnn4)cc2)CCO3)CC1	.	2%	.	.	.
CC1CCC(C(C)C)C(OC(=O)CSc2nccc(=O)[nH]2)C1 (stereo not drawn)	11%	-13%	2%	-27	-12%
Cc1c(C(=O)NCC(C)(C)N2CCOCC2)cnn1-c1nccc(-c2cccs2)n1	.	-6%	.	.	.
O=C(CCS(=O)(=O)c1ccccc1)N(CCCN1CCOCC1)c1nc2c(F)cccc2s1	-2%	40µM*	?	?	239%
COc1ccc(-c2noc3c2-c2nc(-c4ccc(C)cc4)sc2CC3)cc1	.	-24%	16%	?	.
Cn1ncc2c(NCc3ccc(Cl)cc3)ncnc21	7%	-21%	.	?	.
CCc1cc(=O)oc2cc(C)c(CN3CCCC(C)C3)c(O)c12 (stereo not drawn)	-10%	-17%	?	54	-58%
COc1ccc(C(=O)C2CCCN(Cc3cc(C)c(O)c(C)c3)C2)c(OC)c1 (stereo not drawn)	-13%	-24%	?	10	4%
COc1ccc(CN2CCOc3ccc(CN4CCC(Oc5cccnc5)CC4)cc3C2)cc1	.	-24%	.	.	.
CCn1c(CNC(=O)c2cc(OC)c(OC)c(OC)c2)cc2ccccc21	-12%	-27%	?	-61*	42%
CC(C)(C)OC(=O)N[C@@H](COCc1ccccc1)C(=O)N[C@@H](CO)[C@H](O)[C@@H]1C[C@@H]1C(=O)NC1CCCCC1	-10%	-13%	5%	-30	114%
O=C(O)CCNC(=O)OCC1c2ccccc2-c2ccccc21	5%	-13%	18%	?	-19%
COc1ccc(CNCC(O)(c2ccccc2)c2ccc(F)cc2)cc1OC (stereo not drawn)	-1%	?	10µM*	?	-2%
COC(=O)[C@@]1(Cc2ccc(OC)cc2)[C@H]2c3cc(C(=O)N4CCCC4)n(Cc4ccc(S(C)(=O)=O)cc4)c3C[C@H]2CN1C(=O)c1ccccc1	.	-16%	.	-66*	.
COc1ccc(N/C(N)=N/c2nc(C)cc(C)n2)c(OC)c1	4%	?	?	-67*	-22%
CCCNC(=O)N1[C@@H]2Cn3c(cccc3=O)[C@H]1[C@@H](C(=O)NCC(F)(F)F)[C@@H]2CO	.	.	.	9	.
CCCC(=O)N1CCN(c2ccc(NC(=O)c3ccc([N+](=O)[O-])o3)cc2Cl)CC1	0%	20µM*	?	-109*	-21%
CCSc1ncc(Cl)c(C(=O)N(Cc2ccccc2)Cc2ccco2)n1	-9%	-15%	.	-100*	.
O=C(/C=C/c1ccc([N+](=O)[O-])cc1)Nc1ncc([N+](=O)[O-])s1	0%	-72%	11µM*	-113*	?
CCOC(=O)N1CCN(C(=O)C(NC(=O)c2ccc(C(C)(C)C)cc2)C(C)C)CC1 (stereo not drawn)	-3%	-28%	?	-62*	171%
SMILES	AmpC detergent	FMDV inh	HCV inhibitor	HCMV antiviral	AmpC inh no detg
Cc1ccccc1C(=O)NC(=S)Nc1ccccc1C(=O)O	-2%	20%	27%	46	-12%
Cc1ccc2oc3c(c(=O)c2c1)C(c1ccc(F)cc1)N(c1nc(C)c(C)s1)C3=O (stereo not drawn)	0%	-22%	.	-3	.
C=C1C(=O)C23C(O)C1CCC2C12CCCC(C)(COC(C)=O)C1C(O)C3(O)OC2 (stereo not drawn)	.	3.5µM*	3.5µM*	-2	.
Cc1ccc2oc(=O)c3cnn(CC(=O)N4CCN(c5ccccc5F)CC4)c3c2c1	7%	0%	.	-1	.
CC1CN=C(c2cc(Cl)c(N)c(Cl)c2)c2c3ccc(C(F)(F)F)cc3[n+]([O-])n21 (stereo not drawn)	.	.	.	40	.
CC(C)(C)c1ccc(-n2ncc3c2CCCC3NC(=O)CN2CCCC2=O)cc1 (stereo not drawn)	-14%	?	10µM*	-67*	146%
COCCCNCCCCSc1ccc(Cl)cc1	8%	-9%	13µM*	-26	-6%
Cc1ccc(NC(=O)c2cc3ccccc3o2)cc1S(=O)(=O)N(C)C	1%	-36%	11µM*	12	-14%
Fc1ccc2c(c1)c1n[nH]c(=S)nc1n2CCc1ccccc1	2%	-6%	7%	?	-25%
CN1CCN(C(=O)c2sc(=S)n(-c3ccccc3)c2N)CC1	?	2%	19%	-92*	-39%
CS(=O)(=O)c1nc(S(=O)(=O)c2ccc(Cl)cc2)c(N2CCN(CCO)CC2)s1	-5%	-9%	-2%	-63*	19%
c1ccc2c(c1)NC1(CCCC1)n1c-2nc2ccccc21	?	.	11µM*	-28	-35%
COC(=O)c1cc2oc(C)cc2n1Cc1c(C)cc(C)cc1C	14%	-15%	.	18	.
CCOc1ncccc1C(=O)Nc1cc(C(F)(F)F)ccc1N1CCOCC1	5%	-17%	-27%	-67*	-4%
CCCCCN1C=CC(=C2C(=O)c3ccccc3C2=O)C=C1	1%	2.8µM*	-8%	-90*	0%
COc1ccccc1-c1nc(SCC(=O)NCc2ccccc2)c2c(=O)n(C)c(=O)n(C)c2n1	18%	-16%	.	0	.
Cc1cc(N=Nc2ccccc2C)ccc1N	.	31%	13µM*	27	.
CC1CNCCN1S(=O)(=O)c1cccc2cnccc12 (stereo not drawn)	-7%	?	?	-64*!	-17%
Cn1c(=O)oc2cc(S(=O)(=O)NCCN3CCc4ccccc4C3)ccc21	-3%	5.6µM*	4%	0	-25%
CCCCNS(=O)(=O)c1ccc2nc(SCC(=O)c3ccccc3OC)[nH]c2c1	-15%	-10%	?	-79*	-28%
